Source: the supplement of paper PMC6555819

Key:
Assay in all cases: PBM binding z-score (relative to random genomic background probes); higher = stronger binding; sequences stand for … in GC…GCGATTGACAGCGTAGAATGAAGG
[1] = system: FXR:RXRa (NR concentration 270 nM, RXRa partner concentration 90 nM)
In short: (§1)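 On custom Agilent 4×180K arrays, double-stranded probes with 34-nt variable regions carried direct-repeat seeds, single-nucleotide variants, half-site ablations or random human genomic background. Ligand-free nuclear receptor dimers were applied for 1 h, and binding was read with antibodies against each partner (one per run). Binding z-scores come from regression-normalized fluorescence, with the random background probes as reference.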

[2] = system: LXRa:RXRa (NR concentration 270 nM, RXRa partner concentration 90 nM)
In short: as §1

[3] = system: LXRa homodimer (NR concentration 270 nM)
In short: as §1

[4] = system: LXRb:RXRa (NR concentration 270 nM, RXRa partner concentration 90 nM)
In short: as §1

[5] = system: LXRb homodimer (NR concentration 270 nM)
In short: as §1

[6] = system: PPARa:RXRa (NR concentration 270 nM, RXRa partner concentration 90 nM)
In short: as §1

[7] = system: PPARg:RXRa (NR concentration 180 nM, RXRa partner concentration 90 nM)
In short: as §1

[8] = system: PPARg:RXRa 270nM:90nM, anti-RXR (NR concentration 270 nM, RXRa partner concentration 90 nM)
In short: as §1

[9] = system: PPARg:RXRa 30nM:10nM, anti-RXR (NR concentration 30 nM, RXRa partner concentration 10 nM)
In short: as §1

[10] = system: PPARg:RXRa 90nM:30nM, anti-RXR (NR concentration 90 nM, RXRa partner concentration 30 nM)
In short: as §1

GCGACTGGGGCAAAGCAGGTTACCCTAAGGTTGG gave a PBM binding z-score [1] of 0.366, a PBM binding z-score [2] of 0.0738 and a PBM binding z-score [3] of -0.555. For the same sequence, the PBM binding z-score [4] was 0.116, the PBM binding z-score [5] was -0.841 and the PBM binding z-score [6] was 1.56. The PBM binding z-score [7] was 1.08, the PBM binding z-score [8] was 1.52 and the PBM binding z-score [9] was -0.381. For the same sequence, the PBM binding z-score [10] was 0.659.
GCTCGGTGGACAAGGTCAGAGCTTTGTCCGTAGA gave a PBM binding z-score [1] of 1.11, a PBM binding z-score [2] of 1.03 and a PBM binding z-score [3] of -0.446. It also gave a PBM binding z-score [4] of 0.887, a PBM binding z-score [5] of -1.16 and a PBM binding z-score [6] of 2.09. The PBM binding z-score [7] was 0.0962, the PBM binding z-score [8] was 1.14 and the PBM binding z-score [9] was -0.712. The PBM binding z-score [10] was 0.499.
ACTAGTTGGTCAGCTGATGTCACACACAATTCGG gave a PBM binding z-score [1] of 0.0768, a PBM binding z-score [2] of -0.317 and a PBM binding z-score [3] of -0.115. For the same sequence, the PBM binding z-score [4] was 0.235, the PBM binding z-score [5] was -0.112 and the PBM binding z-score [6] was 0.0483. The PBM binding z-score [7] was 0.943, the PBM binding z-score [8] was 0.0634 and the PBM binding z-score [9] was 0.0518. It also gave a PBM binding z-score [10] of 0.0179.
TCTGCTAGGTGAGTTGGTCAGCTAACGAGCTGCC gave a PBM binding z-score [1] of -0.433, a PBM binding z-score [2] of -0.56 and a PBM binding z-score [3] of -0.902. For the same sequence, the PBM binding z-score [4] was -0.937, the PBM binding z-score [5] was -0.888 and the PBM binding z-score [6] was -0.304. For the same sequence, the PBM binding z-score [7] was -0.825, the PBM binding z-score [8] was 0.406 and the PBM binding z-score [9] was 0.873. The PBM binding z-score [10] was 0.748.
For CCCAGTAGGTTATGGGGCATTCAGGCAACGGTGA, the PBM binding z-score [1] was 0.192, the PBM binding z-score [2] was 0.622 and the PBM binding z-score [3] was -0.205. For the same sequence, the PBM binding z-score [4] was -0.0107, the PBM binding z-score [5] was -0.618 and the PBM binding z-score [6] was 2.63. The PBM binding z-score [7] was 5.2, the PBM binding z-score [8] was 5.47 and the PBM binding z-score [9] was 4.14. For the same sequence, the PBM binding z-score [10] was 5.66.
Sequence TCTTGTACATCAAAGGTTAAGAAAGCCGAAGCCT has a PBM binding z-score [1] of 1.52, a PBM binding z-score [2] of 2.15 and a PBM binding z-score [3] of 0.446. For the same sequence, the PBM binding z-score [4] was 2, the PBM binding z-score [5] was 0.657 and the PBM binding z-score [6] was 2.92. It also gave a PBM binding z-score [7] of 2.52, a PBM binding z-score [8] of 4.42 and a PBM binding z-score [9] of 3.95. The PBM binding z-score [10] was 4.35.
ACTATTAGTAGAGACGAGGGCAACCGATAGGTTG showed a PBM binding z-score [1] of 0.0303, a PBM binding z-score [2] of 0.0981 and a PBM binding z-score [3] of 0.152. For the same sequence, the PBM binding z-score [4] was -0.117, the PBM binding z-score [5] was 0.12 and the PBM binding z-score [6] was 0.455. The PBM binding z-score [7] was 1, the PBM binding z-score [8] was 1.21 and the PBM binding z-score [9] was 0.245. The PBM binding z-score [10] was 0.958.
ATATGTAGGTTATCGGGTCATTGAGTTTGCGCAT showed a PBM binding z-score [1] of 3.15, a PBM binding z-score [2] of 3.21 and a PBM binding z-score [3] of 1.69. For the same sequence, the PBM binding z-score [4] was 2.94, the PBM binding z-score [5] was 1.33 and the PBM binding z-score [6] was 4.75. The PBM binding z-score [7] was 7.4, the PBM binding z-score [8] was 6.33 and the PBM binding z-score [9] was 3.44. The PBM binding z-score [10] was 5.94.
For CCAACTAGGTCATCCAGGACAGTGAATACATTGA, the PBM binding z-score [1] was 3.96, the PBM binding z-score [2] was 2.83 and the PBM binding z-score [3] was 1.3. For the same sequence, the PBM binding z-score [4] was 2.48, the PBM binding z-score [5] was 0.7 and the PBM binding z-score [6] was 4.41. The PBM binding z-score [7] was 6.66, the PBM binding z-score [8] was 5.59 and the PBM binding z-score [9] was 2.96. It also gave a PBM binding z-score [10] of 4.83.
AACTCTAGGTAAAGTTCAGTGAAAGATCGATAGA gave a PBM binding z-score [1] of 0.741, a PBM binding z-score [2] of 1.51 and a PBM binding z-score [3] of 1.46. It also gave a PBM binding z-score [4] of 1.06, a PBM binding z-score [5] of 0.134 and a PBM binding z-score [6] of 2.44. The PBM binding z-score [7] was 3.7, the PBM binding z-score [8] was 4.77 and the PBM binding z-score [9] was 2.77. For the same sequence, the PBM binding z-score [10] was 4.53.
CCTAATGGGCCAAGGTCATTGATCAGTCAAAGCA was tested, and the PBM binding z-score [1] was 3.25, the PBM binding z-score [2] was 3.17 and the PBM binding z-score [3] was 1.04. The PBM binding z-score [4] was 2.93, the PBM binding z-score [5] was -0.303 and the PBM binding z-score [6] was 3.86. For the same sequence, the PBM binding z-score [7] was 2.44, the PBM binding z-score [8] was 3 and the PBM binding z-score [9] was 0.651. The PBM binding z-score [10] was 2.34.
CCTACTGGGCAAAGGTCATTGATCAGTCAAAGCA gave a PBM binding z-score [1] of 4.96, a PBM binding z-score [2] of 5.6 and a PBM binding z-score [3] of 3.49. For the same sequence, the PBM binding z-score [4] was 4.8, the PBM binding z-score [5] was 0.805 and the PBM binding z-score [6] was 5.63. For the same sequence, the PBM binding z-score [7] was 8.03, the PBM binding z-score [8] was 7.54 and the PBM binding z-score [9] was 5.9. The PBM binding z-score [10] was 7.6.
